Assay results: PubChem BioAssay AID652068 (The Scripps Research Institute Molecular Screening Center, 2013)
Out of some 4,300 compounds screened, about 4,000 (93%) were called active. So high a share suggests a set chosen from earlier hits. The list is a sample of the results. Unmarked numbers belong to inactive results.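 Rule for the calls: active = inhibition above its plate's cutoff, the mean test-well inhibition plus 3 SD (cut at about 4.8% in these data); inactive = the rest.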

assay: DNA CAG/GTC dye complex inhibitors – biochemical, fluorescence, TO-PRO-1 dye, d(CAG) DNA oligo, counter-screen for rCAG RNA repeat binder project (AID 652068); details: d(CAG) DNA oligo TO-PRO-1 dye displacement, at 3 µM, hits give high values;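 note: 0% = DNA dye mix with DMSO and 100% = 100 µM mitoxantrone; hits displace the dye from DNA and so lower well fluorescence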

Structure (SMILES)	inhibition
COc1ccc2c(c1)[C@@]13CCCCC1[C@@H](C2)NCC3 (some centres not stated)	-5.51%
COc1cccc(N2C(=O)NC(=O)/C(=C\c3ccc([N+](=O)[O-])s3)C2=O)c1	19.4% (active)
CC/C(=N\NC(=O)c1ccccc1O)c1c(O)n(Cc2ccccc2)c(=O)[nH]c1=O	36.7% (active)
O=C1NC(=O)N(c2ccccc2)C(=O)/C1=C/c1ccc([N+](=O)[O-])s1	25.7% (active)
COc1ccc(N2C(=O)/C(=C/c3ccco3)C(=O)NC2=S)cc1	61.4% (active)
O=C1CC(=O)N(Cc2ccccc2)C(=O)N1CCCCCCN1C(=O)CC(=O)N(Cc2ccccc2)C1=O	22.6% (active)
O=C1NC(=O)N(Cc2ccco2)C(=O)/C1=C\c1ccc(-c2ccc(F)cc2)o1	13.1% (active)
